Measurements taken from PubChem BioAssay (NCATS).
Activity calls are given as the source filed them. The call rests on the fitted dose curve.

Assay: Cell Proliferation Assay Versus the ED40515 IL2 Independent ATL cell lines (AID 1053194)
Conditions: ED40515 IL2-independent ATL cells
Excerpt: Adult T-cell leukemia (ATL) develops in individuals infected with human T-cell lymphotropic virus-1 (HTLV-1). Clinically, ATL is subclassified into four subtypes: smoldering, chronic, lymphomatous, and acute. Two autocrine loops (IL-2/IL-2Ralpha and IL-15/IL-15Ralpha) and one paracrine stimulation loop that involves IL-9 expression by ATL cells and IL-9Ralpha expression on monocytes are required to maintain viability and proliferation in the smoldering and chronic forms of the disease. These assays examined the differential response profiles for the MIPE library of approved and investigational drugs versus an IL2 dependent and independent matched ATL cell line, with the current submission examining the differential response profiles for drugs on an IL2 independent matched ATL cell line
Plate log growing ED40515 -IL2 cells: 1000cells/ well in 5uL phenol red free RPMI +5% FBS +1x p/s, Glutamine using 1536 well white griener tissue culture plates and multidrop cassette acoustic dispensing Columns 1 and 3 DMSO Columns 2 and 4, 9.2 uM Bortezomib Incubate 48 hours for celltiter glo 37C with 5%CO2 and 95% humidity with low evaporation lids Dispense 3 uL per well of cell titer glo with multidrop Incubate for 15 minutes at RT Read on VL/2 using Luminesence Wheel (Filter A)

SMILES | Potency
COC[C@H]1OC(=O)c2coc3c2[C@@]1(C)C1=C(C3=O)C2CCC(=O)[C@@]2(C)C[C@H]1OC(C)=O (stereo partly drawn) | 14.8 µM (active)
CO[C@@H](C(=O)N1Cc2[nH]nc(NC(=O)c3ccc(N4CCN(C)CC4)cc3)c2C1)c1ccccc1 | 7.43 µM (active)
C[C@]12CCC(=O)C(O)=C1CC[C@@H]1[C@@H]2CC[C@]2(C)C(=O)CC[C@@H]12 | 26.4 µM (active)
CNC(=O)N1N=C(c2ccc(N)cc2)c2cc3c(cc2CC1C)OCO3 (stereo not drawn) | 2.96 µM (active)
CS(=O)c1ccc(-c2nc(-c3ccc(F)cc3)c(-c3ccncc3)[nH]2)cc1 (stereo not drawn) | 29.6 µM (active)
Cc1cc(SCc2sc(-c3ccc(C(F)(F)F)c(F)c3)nc2C)ccc1OCC(=O)O | 26.4 µM (active)
Cn1cc(C2=C(c3cn(C4CCN(Cc5ccccn5)CC4)c4ccccc34)C(=O)NC2=O)c2ccccc21 | 13.2 µM (active)
CN(C)CCN(C)CCc1ccc(Cl)c(Cl)c1 | 16.6 µM (active)
Cc1sc2c(c1C)C(c1ccc(Cl)cc1)=N[C@@H](CC(=O)OC(C)(C)C)c1nnc(C)n1-2 | 0.0833 µM (active)
Cn1c(CCCC(=O)O)nc2cc(N(CCCl)CCCl)ccc21 | 18.7 µM (active)
COC1(CS(=O)c2ccccc2)CCN(CCc2c[nH]c3ccc(F)cc23)CC1 (stereo not drawn) | 23.5 µM (active)
O=C(O)C(=O)c1cn(Cc2ccccc2)c2ccc(-c3ccc(OC(F)(F)F)cc3)cc12 | 20.9 µM (active)
CC(O)(CS(=O)(=O)c1ccc(F)cc1)C(=O)Nc1ccc(C#N)c(C(F)(F)F)c1 (stereo not drawn) | 18.7 µM (active)
